Pf apPOL block: Pf-apPOL DNA polymerase inhibition | AID 1794808 | 210,000 tested, 0.25% active | inhibition, % at 10 µM | Recombinant Pf-apPOL, molecular beacon fluorescence, 1.5 h
mHTT-CaM PPI inh: disrupts binding of mutant huntingtin to calmodulin | P42858 | inhibition, % at 15 µM | 190,000 tested, 3.6% active | AlphaScreen His-mHTT/GST-CaM binding, luminescence | AID 1671202;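 also: 0% = both proteins with DMSO and 100% = one protein alone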
Target sequence (P42858 whole entry, looked up, stated change not applied): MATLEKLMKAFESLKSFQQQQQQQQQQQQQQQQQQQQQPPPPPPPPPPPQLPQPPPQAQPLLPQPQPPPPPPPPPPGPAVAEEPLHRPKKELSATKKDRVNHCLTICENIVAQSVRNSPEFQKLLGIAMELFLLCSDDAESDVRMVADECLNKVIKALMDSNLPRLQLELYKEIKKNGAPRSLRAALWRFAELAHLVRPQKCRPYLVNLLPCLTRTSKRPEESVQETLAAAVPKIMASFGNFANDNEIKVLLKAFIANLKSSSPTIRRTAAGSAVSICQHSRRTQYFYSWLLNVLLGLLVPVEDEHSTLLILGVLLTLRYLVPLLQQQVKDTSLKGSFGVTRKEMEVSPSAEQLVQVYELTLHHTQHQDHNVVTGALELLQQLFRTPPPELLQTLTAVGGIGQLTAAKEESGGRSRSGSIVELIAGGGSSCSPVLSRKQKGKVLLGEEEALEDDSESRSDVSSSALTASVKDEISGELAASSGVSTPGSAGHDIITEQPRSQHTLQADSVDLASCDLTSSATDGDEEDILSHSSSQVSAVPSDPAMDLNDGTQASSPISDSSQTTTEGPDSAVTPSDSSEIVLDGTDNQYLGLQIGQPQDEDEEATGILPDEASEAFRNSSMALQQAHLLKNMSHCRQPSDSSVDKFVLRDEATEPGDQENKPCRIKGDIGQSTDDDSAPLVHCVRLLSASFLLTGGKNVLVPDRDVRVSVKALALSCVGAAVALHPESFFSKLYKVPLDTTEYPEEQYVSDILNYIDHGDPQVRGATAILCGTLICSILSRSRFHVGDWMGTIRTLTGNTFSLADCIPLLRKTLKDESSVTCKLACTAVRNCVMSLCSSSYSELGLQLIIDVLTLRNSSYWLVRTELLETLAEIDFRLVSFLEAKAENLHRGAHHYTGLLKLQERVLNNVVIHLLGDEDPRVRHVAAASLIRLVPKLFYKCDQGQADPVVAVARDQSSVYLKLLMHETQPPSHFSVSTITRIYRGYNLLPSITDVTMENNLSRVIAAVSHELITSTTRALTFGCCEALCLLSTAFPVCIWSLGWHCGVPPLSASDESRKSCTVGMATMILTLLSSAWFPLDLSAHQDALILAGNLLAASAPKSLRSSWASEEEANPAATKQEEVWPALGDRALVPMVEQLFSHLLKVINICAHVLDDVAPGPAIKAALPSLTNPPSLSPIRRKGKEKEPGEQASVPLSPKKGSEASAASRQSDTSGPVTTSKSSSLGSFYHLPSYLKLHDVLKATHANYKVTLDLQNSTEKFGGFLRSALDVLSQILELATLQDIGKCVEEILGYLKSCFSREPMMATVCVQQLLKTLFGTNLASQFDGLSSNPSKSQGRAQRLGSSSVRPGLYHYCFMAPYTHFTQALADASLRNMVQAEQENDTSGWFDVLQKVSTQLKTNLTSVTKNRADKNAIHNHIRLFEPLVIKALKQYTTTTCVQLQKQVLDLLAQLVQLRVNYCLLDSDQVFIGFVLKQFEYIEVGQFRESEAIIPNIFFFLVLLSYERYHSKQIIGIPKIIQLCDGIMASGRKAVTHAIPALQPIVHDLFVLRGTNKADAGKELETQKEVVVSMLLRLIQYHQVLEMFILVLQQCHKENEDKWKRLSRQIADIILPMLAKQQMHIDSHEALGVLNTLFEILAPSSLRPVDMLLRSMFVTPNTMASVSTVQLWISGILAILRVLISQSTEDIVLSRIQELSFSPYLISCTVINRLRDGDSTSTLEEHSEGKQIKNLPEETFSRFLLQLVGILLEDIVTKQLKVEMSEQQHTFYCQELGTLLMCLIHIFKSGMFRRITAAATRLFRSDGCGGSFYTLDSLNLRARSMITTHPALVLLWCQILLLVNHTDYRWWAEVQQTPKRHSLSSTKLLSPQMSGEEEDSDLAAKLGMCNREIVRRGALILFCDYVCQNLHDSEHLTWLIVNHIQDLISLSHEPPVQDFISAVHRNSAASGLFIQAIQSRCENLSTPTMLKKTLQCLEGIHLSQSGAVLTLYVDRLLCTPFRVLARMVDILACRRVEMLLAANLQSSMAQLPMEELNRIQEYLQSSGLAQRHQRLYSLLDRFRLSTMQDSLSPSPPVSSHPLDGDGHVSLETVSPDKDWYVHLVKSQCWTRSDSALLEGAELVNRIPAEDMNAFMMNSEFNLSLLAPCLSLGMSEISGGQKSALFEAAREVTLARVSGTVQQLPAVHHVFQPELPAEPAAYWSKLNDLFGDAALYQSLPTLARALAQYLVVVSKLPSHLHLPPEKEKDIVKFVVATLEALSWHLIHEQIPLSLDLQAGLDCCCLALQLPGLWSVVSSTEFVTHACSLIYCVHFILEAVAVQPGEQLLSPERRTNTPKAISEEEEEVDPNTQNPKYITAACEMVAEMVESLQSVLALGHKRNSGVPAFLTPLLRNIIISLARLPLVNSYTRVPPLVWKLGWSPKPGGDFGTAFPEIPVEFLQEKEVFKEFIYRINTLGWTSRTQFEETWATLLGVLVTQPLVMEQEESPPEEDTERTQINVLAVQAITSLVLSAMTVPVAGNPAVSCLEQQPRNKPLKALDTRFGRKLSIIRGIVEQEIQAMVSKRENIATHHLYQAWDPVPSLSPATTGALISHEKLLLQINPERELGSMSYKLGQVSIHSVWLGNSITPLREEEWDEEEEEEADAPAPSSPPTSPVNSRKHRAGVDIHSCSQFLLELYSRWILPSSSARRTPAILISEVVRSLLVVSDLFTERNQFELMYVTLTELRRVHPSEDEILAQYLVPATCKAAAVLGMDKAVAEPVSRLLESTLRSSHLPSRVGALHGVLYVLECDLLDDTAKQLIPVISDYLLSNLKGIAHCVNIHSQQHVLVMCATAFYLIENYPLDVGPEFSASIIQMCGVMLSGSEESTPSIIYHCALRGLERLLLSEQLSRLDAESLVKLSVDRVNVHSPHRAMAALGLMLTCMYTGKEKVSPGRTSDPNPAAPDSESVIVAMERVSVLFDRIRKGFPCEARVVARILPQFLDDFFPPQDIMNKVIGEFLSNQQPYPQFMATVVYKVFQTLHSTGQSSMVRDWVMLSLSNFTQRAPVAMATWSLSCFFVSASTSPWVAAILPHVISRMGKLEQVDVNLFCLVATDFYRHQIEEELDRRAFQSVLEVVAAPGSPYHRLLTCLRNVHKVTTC
Numbers without * were called inactive; / = no result shown; ! = not confirmed by another sample. Shown are actives, neighbours in structure and some others; about 3.5% of the full set was active somewhere. Rule as the data show it: active = inhibition above about 50%; inactive = the rest.

SMILES	Pf apPOL block	mHTT-CaM PPI inh
COc1ccc(CN2CCCC2c2cc(C(C)C)no2)cc1 (stereo unspecified)	-2	0
CN1CCCc2cc(CCNC(=O)C34CC5CC(CC(C5)C3)C4)ccc21	1	53*
COc1ccccc1Nc1cc(C(F)(F)F)nc2c(OC)ccc(OC)c12	6	69*
Cc1ccccc1CN1Cc2cccc3c2[C@H](C=CC3)CC1=O	-3	100*
Fc1ccccc1CN1CCc2nc(N3CCN(c4ccccc4)CC3)ncc2C1	4	34
COc1ccc(C=CC(=O)N2CCCCCC2)cc1Br	-4	2
CCOC(CNC(=O)c1ccc(N2CCc3ccccc32)c([N+](=O)[O-])c1)OCC	-6	56*
COc1ccc(CC(=O)N2CCC(Cn3cccn3)CC2)cc1OC	-5	-12
CC1(C)C(C(N)=O)C(=N)NC(=O)C1c1nc(-c2ccc(Cl)cc2)cs1 (stereo unspecified)	2	1
O=C(O)c1ccc(N2CCCCC2)c([N+](=O)[O-])c1	-8	5
CCC(=O)N1CCc2sc(S(=O)(=O)N3CCN(c4ccc(OC)cc4)CC3)cc2C1	-3	15
Cc1sc2nc(C)n(Cc3csc(-c4ccc(Cl)cc4)n3)c(=O)c2c1C	-4	-8
COc1cccc(C2C(N3C(=O)c4ccccc4C3=O)C(=O)N2c2ccc(C)cc2)c1 (stereo unspecified)	2	6
COc1ccccc1CNc1ccc2cn[nH]c2c1	-1	44
CC(NCC(O)Cn1c2ccccc2c2ccccc21)C(=O)O (stereo unspecified)	-6	4
CCOc1cc(C2C(C(=O)OCc3ccccc3)=C(C)NC3=C2C(=O)CC(C)(C)C3)cc(Br)c1O (stereo unspecified)	3	-4
CC1=C(C(=O)Nc2ccc(C)cc2C)C(c2ccc([N+](=O)[O-])cc2)n2nnnc2N1 (stereo unspecified)	-7	9
Cc1nn(-c2ccccc2)cc1C=NNC(=O)Cc1ccccc1	-14	/
COc1cc(S(=O)(=O)NCc2ccc3c(c2)OCO3)c(OC)cc1Br	-9	0
CC1CCN(C2=NC(=O)/C(=C\c3ccc(N(C)C)cc3)S2)CC1	0	5
O=C(Cn1c(CO)cnc1SCc1ccc(Cl)c(Cl)c1)NC1CC1	-7	20
Cc1cc(C)nc(NS(=O)(=O)c2ccc(NC(=O)CSc3ncn[nH]3)cc2)n1	62*	-2
COc1ccc(C)cc1NC(=O)Cn1ccc2c(=O)[nH]ccc21	73*	39
Cc1ccc(Nc2nccc(C3CCCN(C(=O)Cc4cccs4)C3)n2)cc1 (stereo unspecified)	-5	63*
O=C(CC1CCCCC1)NCc1ccc2[nH]c3c(c2c1)CCCC3	-5	92*
SMILES	Pf apPOL block	mHTT-CaM PPI inh
Cc1ccc(Cl)cc1N1C(=O)NC2CC1(C)Oc1ccccc12 (stereo unspecified)	-2	-10
CN(C)c1cc(N2CCCC(NC(=O)c3ccncc3)C2)ncn1 (stereo unspecified)	3	4
CC(CCC(=O)NN=Cc1c[nH]c2ccccc12)C1CCC2C3C(O)CC4CC(O)CCC4(C)C3CCC12C (stereo unspecified)	-3	100*
c1ccc(C2Nc3ccccc3C3OCCC23)cc1 (stereo unspecified)	0	-1
CC(=O)N1CCC2(CC1)N=C(c1cc(Cl)ccc1O)CC(c1ccc(C)cc1)N2 (stereo unspecified)	6	24
O=C(c1ccc(F)cc1)N1CCCC2(CC(c3ccccc3)=CO2)C1 (stereo unspecified)	-6	99*
Cc1ccc(-c2cc(C(=O)N3CCN(c4ccccn4)CC3)c(C)[nH]2)cc1C	-8	98*
Cc1ccc(NS(=O)(=O)c2cc3c(s2)CCN(C(=O)C2CCC2)C3)cc1	2	8
COc1ccc(C2=N/C(=C\c3ccccc3C(F)(F)F)C(=O)O2)c(Br)c1	-7	2
CC1(C)CC(=O)C2=C(C1)N(c1ccccc1)C(N)=C(C#N)C2c1ccc(Br)s1 (stereo unspecified)	-3	89*
O=c1ccc(-c2ccccc2)nn1CCc1nc(-c2cccc(F)c2)no1	-9	81*
CC(C)c1cc(C2CCCN2C(=O)c2cccc(F)c2)on1 (stereo unspecified)	1	3
c1ccc2c3c([nH]c2c1)CCSC3	7	32
COc1ccc(CNC(=O)NCc2cccnc2OC)cc1	-6	-4
Cc1cccc(COC[C@H](Cc2ccccc2)N2CCN(C(=O)c3cccc(C)c3)CCC2=O)c1	-2	81*!
COc1cccc(N(C2C=CS(=O)(=O)C2)S(=O)(=O)c2ccc(C)cc2)c1 (stereo unspecified)	-12	12
O=C1/C(=C/c2cccs2)CC/C1=C\c1cccs1	-4	23
N#CC1=C(O)NC(S)=C(C#N)C1	/	16
COc1cc(OC)c(NC(=O)c2cccnc2)cc1Cl	-5	-2
COc1ccc(C(=O)Nc2nc3ccc(C)cc3s2)c(OC)c1	2	-2
CCOCC(=O)N1CCc2cn(CC)c3cccc(c23)C1	-4	28
